Test results from PubChem BioAssay (EPA / NIEHS).
Inconclusive results are not listed. Activity calls are given as the source filed them. Rule for the calls: active = hit-call score of the fitted dose curve at least 0.9, where 1 is the maximum; inconclusive = response in the unintended direction; inactive = score below 0.9.

Legend:
[1] = test system: rat Adrenergic, Alpha 1B Receptor (Adra1B), gene 24173; experiment: NVS_GPCR_rAdra1B: NovaScreen (NVS) G Protein-Coupled Receptor Assay for rat Adrenergic, Alpha 1B Receptor (Adra1B) (AID 2283297)
Outline: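 Rat liver membranes, radioligand displacement with filter-based scintillation detection, 1 h incubation. Primary screen in duplicate at 25 uM; actives retested in concentration series; activity relative to DMSO.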

[2] = biological target: rat Adrenergic Receptor, Alpha 2 (Adra2), Non-selective Binding, Adra2a (gene 25083) (UniProt P22909); experiment: NVS_GPCR_rAdra2_NonSelective: NovaScreen (NVS) G Protein-Coupled Receptor Assay for rat Adrenergic Receptor, Alpha 2 (Adra2), Non-selective Binding (AID 2283299)
Outline: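 Rat cortical membranes, radioligand competitive displacement read by filter-based scintillation counting 1.25 hours after dosing. Primary screen in duplicate at 25 uM; actives followed up in concentration series.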

[3] = biological target: rat Gamma-Aminobutyric Acid Type B Receptor (GABBR), Gabbr1 (gene 81657) (UniProt Q9Z0U4); experiment: NVS_GPCR_rGABBR: NovaScreen (NVS) G Protein-Coupled Receptor Assay for rat Gamma-Aminobutyric Acid Type B Receptor (GABBR) (AID 2283301)
Outline: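 Radioligand displacement on rat cortical membranes, 1 h, filter-based scintillation counting. Primary screen at 25 uM in duplicate; compounds passing threshold re-tested in concentration-response up to 50 uM; loss of binding fitted against DMSO.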

[4] = biological target: rat Histamine Receptor (H3), Hrh3 (gene 85268) (UniProt Q9QYN8); experiment: NVS_GPCR_rH3: NovaScreen (NVS) G Protein-Coupled Receptor Assay for rat Histamine Receptor (H3) (AID 2283303)
Outline: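 Rat forebrain membranes incubated 1 h with compound; radioligand displacement measured by filter-based scintillation counting. Single-concentration duplicates at 25 µM, then concentration-response up to 50 µM, relative to DMSO.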

Adra2b (gene 24174) = Adra2b (gene 24174) (UniProt P19328); experiment: NVS_GPCR_rmAdra2B: NovaScreen (NVS) G Protein-Coupled Receptor Assay for hybird cells Adrenergic, Alpha 2B Receptor (Adra2B) (AID 2283306)
Outline: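 Radioligand filter-binding assay on membrane proteins from neuroglioma/blastoma hybrid cells (rodent), 1 h after dosing; scintillation counting, loss of signal vs DMSO. Primary screen in duplicate at 25 uM, actives then run in concentration series.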

[5] = biological target: rat Neurokinin-1 Receptor (NK1), Tacr1 (gene 24807) (UniProt P14600); experiment: NVS_GPCR_rNK1: NovaScreen (NVS) G Protein-Coupled Receptor Assay for rat Neurokinin-1 Receptor (NK1) (AID 2283309)
Outline: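 Rat submaxillary gland membranes; radioligand displacement read by filter-based scintillation counting after 1 h. Primary screen in duplicate at 25 uM; actives retested in concentration series; loss of binding fitted versus DMSO.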

[6] = biological target: rat Opioid Receptor, Non-selective Sodium (Na+) Binding, Oprm1 (gene 25601) (UniProt P33535); experiment: NVS_GPCR_rOpiate_NonSelectiveNa: NovaScreen (NVS) G Protein-Coupled Receptor Assay for rat Opioid Receptor, Non-selective Sodium (Na+) Binding (AID 2283311)
Outline: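 Rat forebrain membranes, radioligand displacement with filter scintillation counting, 1.5 h incubation. Screened in duplicate at 25 µM; hits then run in concentration-response up to 50 µM; loss of binding fitted versus DMSO.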

[7] = biological target: rat Neonicotinoid receptor (NNR), Chrna7 (gene 25302) (UniProt Q05941); experiment: NVS_LGIC_rNNR_BungSens: NovaScreen (NVS) Ligand-Gated Ion Channel Assay for rat Neonicotinoid receptor (NNR) (AID 2283315)
Outline: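 Radioligand displacement binding on rat cortical membranes, 2.5 h incubation, filtration and scintillation counting. Loss of specific binding fitted relative to DMSO.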

[8] = biological target: rat Opioid Receptor, Non-selective Binding, Oprm1 (gene 25601) (UniProt P33535); experiment: NVS_GPCR_rOpiate_NonSelective: NovaScreen (NVS) G Protein-Coupled Receptor Assay for rat Opioid Receptor, Non-selective Binding (AID 2283318)
Outline: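 Rat forebrain membranes, cell-free radioligand binding with filter-based scintillation counting, read 1.5 h after dosing. Primary screen in duplicate at 25 uM; actives retested in concentration series. Loss of signal versus DMSO baseline scored.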

[9] = biological target: rat Glutamate, AMPA Site (AMPA), Gria1 (gene 50592) (UniProt P19490); experiment: NVS_LGIC_rAMPA: NovaScreen (NVS) Ligand-Gated Ion Channel Assay for rat Glutamate, AMPA Site (AMPA) (AID 2283324)
Outline: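 Rat forebrain membranes; radioligand binding read 1 h after dosing by filtration and scintillation counting. Duplicate single-point screen at 25 uM, then concentration-response to 50 uM for threshold hits (e.g. 30% inhibition); loss of signal vs DMSO.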

[10] = NVS_IC_rCaDHPRCh_L: NovaScreen (NVS) Ion Channel Assay for rat Calcium Channel, Type L, Dihydropyridine Site (CaDHPRCh_L) (AID 2283320)
Outline: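 Radioligand binding to dihydropyridine site on rat cortical membranes, filter-based scintillation counting, 1 h after dosing. Screened in duplicate at 25 uM; actives rerun in concentration-response up to 50 uM. Loss of signal versus DMSO baseline.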

[11] = biological target: rat Neurokinin-3 Receptor (NK3), Tacr3 (gene 24808) (UniProt P16177); experiment: NVS_GPCR_rNK3: NovaScreen (NVS) G Protein-Coupled Receptor Assay for rat Neurokinin-3 Receptor (NK3) (AID 2283310)
Outline: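 Rat cortical membranes; radioligand binding with filtration and scintillation counting, 2 h after dosing. Primary screen in duplicate at 25 uM, then concentration-response up to 50 uM; loss of binding signal relative to DMSO.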

[12] = biological target: rat Adrenergic Receptor, Beta (Adrb), Non-selective Binding, Adrb1 (gene 24925) (UniProt P18090); experiment: NVS_GPCR_rAdrb_NonSelective: NovaScreen (NVS) G Protein-Coupled Receptor Assay for rat Adrenergic Receptor, Beta (Adrb), Non-selective Binding (AID 2283298)
Outline: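 Non-selective beta-adrenergic radioligand binding in rat cortical membranes, 1 h incubation, filter-based scintillation read-out. Primary screen 25 uM in duplicate; hits retested in concentration-response up to 50 uM, DMSO baseline.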

[13] = biological target: human Serotonin, 5-Hydroxytryptamine Receptor 3 (5HT3), HTR3A (gene 3359) (UniProt P46098); experiment: NVS_LGIC_h5HT3: NovaScreen (NVS) Ligand-Gated Ion Channel Assay for human Serotonin, 5-Hydroxytryptamine Receptor 3 (5HT3) (AID 2283325)
Outline: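 Radioligand displacement binding to human 5-HT3 from HEK293 membranes, read by filter-based scintillation counting after 1 h. Screen at 25 uM in duplicate; chemicals passing threshold were retested in concentration-response up to 50 uM.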

[14] = biological target: rat Adrenergic, Alpha 1A Receptor (Adra1A), Adra1a (gene 29412) (UniProt P43140); experiment: NVS_GPCR_rAdra1A: NovaScreen (NVS) G Protein-Coupled Receptor Assay for rat Adrenergic, Alpha 1A Receptor (Adra1A) (AID 2283296)
Outline: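 Rat cortical membranes pretreated with chlorethyl clonidine; competitive radioligand displacement, 1 h. Filter-based scintillation counting. Primary screen in duplicate at 25 uM, actives followed in concentration series.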

[15] = biological target: rat Serotonin, 5-Hydroxytryptamine Receptor (5HT), Non-Selective Binding, Htr1a (gene 24473) (UniProt P19327); experiment: NVS_GPCR_r5HT_NonSelective: NovaScreen (NVS) G Protein-Coupled Receptor Assay for rat Serotonin, 5-Hydroxytryptamine Receptor (5HT), Non-Selective Binding (AID 2283295)
Outline: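 Radioligand displacement on rat cortical membranes, 1 h incubation, filter-based scintillation counting. Primary duplicates at 25 uM, actives retested in concentration series; loss of signal fitted against DMSO as baseline.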

[16] = biological target: rat Somatostatin Receptor (SST), Sstr1 (gene 25033) (UniProt P28646); experiment: NVS_GPCR_rSST: NovaScreen (NVS) G Protein-Coupled Receptor Assay for rat Somatostatin Receptor (SST) (AID 2283314)
Outline: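 Rat forebrain membranes; radioligand displacement read by filter-based scintillation counting 1 h after dosing. Primary screen in duplicate at 25 uM. Actives (e.g., 30% inhibition) were rerun as concentration-response to 50 uM max and fitted against DMSO.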

NCBI gene 24521 = experiment: NVS_IC_rKATPCh: NovaScreen (NVS) Ion Channel Assay for rat Potassium Channel, ATP-Sensitive (KATPCh) (AID 2283319)
Outline: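 Rat cortical membranes; radioligand binding at ATP-sensitive K channel site, filter-based scintillation counting 2 h after dosing. Single-point duplicate screen at 25 uM, hits rerun in concentration-response up to 50 uM; loss of signal versus DMSO.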

[17] = biological target: rat Vasopressin 1 Receptor (V1), Avpr1a (gene 25107) (UniProt P30560); experiment: NVS_GPCR_rV1: NovaScreen (NVS) G Protein-Coupled Receptor Assay for rat Vasopressin 1 Receptor (V1) (AID 2283316)
Outline: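 Radioligand binding on rat liver membranes, 1.5 h incubation, filter-based scintillation counting. Single 25 uM screen in duplicate; chemicals meeting threshold (e.g. 30% inhibition) run in concentration-response up to 50 uM.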

[18] = biological target: bovine Gamma-Aminobutyric Acid Type A Receptor BDZ, alpha 5 site (GABARa5), GABRA5 (gene 523515) (UniProt Q08E50); experiment: NVS_LGIC_bGABARa5: NovaScreen (NVS) Ligand-Gated Ion Channel Assay for bovine Gamma-Aminobutyric Acid Type A Receptor BDZ, alpha 5 site (GABARa5) (AID 2283323)
Outline: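 Radioligand competitive displacement binding on bovine hippocampal membranes, read 1 hr after dosing by filter-based scintillation counting. Primary screen at 25 uM in duplicate; actives (e.g. ≥30% inhibition) then run in concentration-response up to 50 uM.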

Chain of rat Neonicotinoid receptor (NNR), Chrna7 (gene 25302) (Q05941 whole entry, looked up): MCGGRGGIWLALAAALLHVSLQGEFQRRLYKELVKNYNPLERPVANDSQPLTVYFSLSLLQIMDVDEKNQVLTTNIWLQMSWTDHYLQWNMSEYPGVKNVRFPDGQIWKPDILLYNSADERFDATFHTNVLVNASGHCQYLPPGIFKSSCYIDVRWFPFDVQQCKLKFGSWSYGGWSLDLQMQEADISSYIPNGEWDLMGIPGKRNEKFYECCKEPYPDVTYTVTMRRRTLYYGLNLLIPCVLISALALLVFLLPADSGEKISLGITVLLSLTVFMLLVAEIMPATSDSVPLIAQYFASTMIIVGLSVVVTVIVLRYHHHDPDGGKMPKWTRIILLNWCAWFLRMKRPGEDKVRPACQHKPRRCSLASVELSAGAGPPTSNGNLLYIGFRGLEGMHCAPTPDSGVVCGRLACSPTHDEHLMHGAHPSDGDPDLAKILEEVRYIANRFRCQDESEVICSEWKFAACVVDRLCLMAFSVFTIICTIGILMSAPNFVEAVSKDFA
Chain of rat Neurokinin-1 Receptor (NK1), Tacr1 (gene 24807) (P14600 whole entry, looked up): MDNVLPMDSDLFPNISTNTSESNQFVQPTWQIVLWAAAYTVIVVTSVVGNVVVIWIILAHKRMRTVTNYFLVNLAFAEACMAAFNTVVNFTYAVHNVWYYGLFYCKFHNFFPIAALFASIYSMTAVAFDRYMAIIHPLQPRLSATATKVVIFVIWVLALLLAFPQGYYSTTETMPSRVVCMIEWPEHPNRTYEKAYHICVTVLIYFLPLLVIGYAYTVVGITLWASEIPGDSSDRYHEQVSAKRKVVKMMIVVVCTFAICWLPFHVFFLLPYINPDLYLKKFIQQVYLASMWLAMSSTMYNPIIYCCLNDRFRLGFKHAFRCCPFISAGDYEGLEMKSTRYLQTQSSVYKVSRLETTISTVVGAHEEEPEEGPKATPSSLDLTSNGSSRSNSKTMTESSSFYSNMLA
Chain of rat Gamma-Aminobutyric Acid Type B Receptor (GABBR), Gabbr1 (gene 81657) (Q9Z0U4 whole entry, looked up): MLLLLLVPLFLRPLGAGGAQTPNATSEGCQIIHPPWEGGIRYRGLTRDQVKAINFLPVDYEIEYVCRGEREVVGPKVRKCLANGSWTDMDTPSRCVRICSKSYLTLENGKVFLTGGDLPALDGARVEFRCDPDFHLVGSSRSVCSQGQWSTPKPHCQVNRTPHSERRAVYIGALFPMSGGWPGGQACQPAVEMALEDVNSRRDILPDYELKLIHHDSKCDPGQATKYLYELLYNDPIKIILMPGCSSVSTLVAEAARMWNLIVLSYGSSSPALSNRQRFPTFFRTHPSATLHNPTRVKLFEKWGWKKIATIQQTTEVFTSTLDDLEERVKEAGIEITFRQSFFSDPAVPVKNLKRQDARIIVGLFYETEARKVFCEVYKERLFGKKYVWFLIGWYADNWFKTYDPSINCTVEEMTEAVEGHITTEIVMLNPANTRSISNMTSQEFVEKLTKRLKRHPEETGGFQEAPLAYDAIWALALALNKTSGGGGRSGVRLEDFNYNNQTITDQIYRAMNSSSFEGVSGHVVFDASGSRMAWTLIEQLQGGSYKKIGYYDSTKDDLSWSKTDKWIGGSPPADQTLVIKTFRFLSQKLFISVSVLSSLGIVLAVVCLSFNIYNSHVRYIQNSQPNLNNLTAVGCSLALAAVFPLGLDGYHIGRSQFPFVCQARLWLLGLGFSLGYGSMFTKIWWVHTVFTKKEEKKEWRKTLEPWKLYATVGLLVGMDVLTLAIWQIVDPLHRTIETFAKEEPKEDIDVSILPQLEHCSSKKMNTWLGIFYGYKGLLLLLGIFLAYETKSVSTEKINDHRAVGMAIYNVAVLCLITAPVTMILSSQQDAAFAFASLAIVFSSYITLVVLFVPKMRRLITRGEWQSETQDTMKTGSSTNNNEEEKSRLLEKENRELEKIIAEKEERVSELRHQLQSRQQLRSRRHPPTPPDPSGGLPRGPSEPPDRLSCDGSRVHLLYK
Chain of rat Glutamate, AMPA Site (AMPA), Gria1 (gene 50592) (P19490 whole entry, looked up): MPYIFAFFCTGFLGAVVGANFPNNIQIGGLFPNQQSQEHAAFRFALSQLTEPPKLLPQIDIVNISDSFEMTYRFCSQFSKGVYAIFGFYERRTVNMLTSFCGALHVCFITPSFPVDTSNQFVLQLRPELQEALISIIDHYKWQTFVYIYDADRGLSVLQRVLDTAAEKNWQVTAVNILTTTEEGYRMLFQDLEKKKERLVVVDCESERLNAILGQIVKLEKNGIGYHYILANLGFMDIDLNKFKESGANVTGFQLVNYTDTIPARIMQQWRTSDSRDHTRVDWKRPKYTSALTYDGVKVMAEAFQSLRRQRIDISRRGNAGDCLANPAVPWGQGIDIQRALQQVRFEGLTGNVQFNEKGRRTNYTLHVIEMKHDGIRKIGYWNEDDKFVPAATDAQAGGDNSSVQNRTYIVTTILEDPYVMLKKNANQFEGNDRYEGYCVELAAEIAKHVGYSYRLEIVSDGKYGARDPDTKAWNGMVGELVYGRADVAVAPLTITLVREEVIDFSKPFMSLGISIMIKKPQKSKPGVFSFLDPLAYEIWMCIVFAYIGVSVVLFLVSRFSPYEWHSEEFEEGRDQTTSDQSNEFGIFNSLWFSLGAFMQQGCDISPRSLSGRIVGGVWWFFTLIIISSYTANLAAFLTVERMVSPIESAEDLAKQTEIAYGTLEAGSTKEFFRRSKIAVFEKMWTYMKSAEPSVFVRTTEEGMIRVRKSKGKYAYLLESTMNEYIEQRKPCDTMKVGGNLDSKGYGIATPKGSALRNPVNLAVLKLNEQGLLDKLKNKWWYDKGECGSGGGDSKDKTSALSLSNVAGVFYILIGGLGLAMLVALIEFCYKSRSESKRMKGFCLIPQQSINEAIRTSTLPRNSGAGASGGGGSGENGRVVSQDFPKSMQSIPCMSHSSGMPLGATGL
Chain of rat Opioid Receptor, Non-selective Sodium (Na+) Binding, Oprm1 (gene 25601) (P33535 whole entry, looked up): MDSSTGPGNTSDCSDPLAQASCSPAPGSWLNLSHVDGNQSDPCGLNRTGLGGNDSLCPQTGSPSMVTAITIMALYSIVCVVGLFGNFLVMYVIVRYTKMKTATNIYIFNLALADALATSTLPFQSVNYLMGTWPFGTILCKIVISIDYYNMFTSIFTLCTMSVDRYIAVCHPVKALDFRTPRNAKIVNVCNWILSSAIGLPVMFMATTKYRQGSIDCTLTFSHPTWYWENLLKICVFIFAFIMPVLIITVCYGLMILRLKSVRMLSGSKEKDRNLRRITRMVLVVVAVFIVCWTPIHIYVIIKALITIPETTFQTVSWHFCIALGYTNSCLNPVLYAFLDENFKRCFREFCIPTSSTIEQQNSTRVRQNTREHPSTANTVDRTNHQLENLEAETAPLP
Chain of rat Opioid Receptor, Non-selective Binding, Oprm1 (gene 25601) (P33535 whole entry, looked up): as above
Chain of rat Adrenergic Receptor, Beta (Adrb), Non-selective Binding, Adrb1 (gene 24925) (P18090 whole entry, looked up): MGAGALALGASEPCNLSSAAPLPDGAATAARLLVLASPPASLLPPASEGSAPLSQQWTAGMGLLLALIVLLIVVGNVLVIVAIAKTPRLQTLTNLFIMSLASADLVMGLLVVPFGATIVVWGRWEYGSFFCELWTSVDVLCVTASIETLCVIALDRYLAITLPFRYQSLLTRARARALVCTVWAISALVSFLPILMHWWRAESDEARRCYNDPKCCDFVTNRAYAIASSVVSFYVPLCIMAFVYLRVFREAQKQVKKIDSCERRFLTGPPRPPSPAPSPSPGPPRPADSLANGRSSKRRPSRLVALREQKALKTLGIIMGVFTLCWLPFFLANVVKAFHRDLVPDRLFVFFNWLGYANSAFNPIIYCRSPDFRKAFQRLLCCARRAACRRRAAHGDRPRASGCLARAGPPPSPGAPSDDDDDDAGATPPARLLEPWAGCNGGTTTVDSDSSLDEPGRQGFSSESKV
Chain of rat Adrenergic Receptor, Alpha 2 (Adra2), Non-selective Binding, Adra2a (gene 25083) (P22909 whole entry, looked up): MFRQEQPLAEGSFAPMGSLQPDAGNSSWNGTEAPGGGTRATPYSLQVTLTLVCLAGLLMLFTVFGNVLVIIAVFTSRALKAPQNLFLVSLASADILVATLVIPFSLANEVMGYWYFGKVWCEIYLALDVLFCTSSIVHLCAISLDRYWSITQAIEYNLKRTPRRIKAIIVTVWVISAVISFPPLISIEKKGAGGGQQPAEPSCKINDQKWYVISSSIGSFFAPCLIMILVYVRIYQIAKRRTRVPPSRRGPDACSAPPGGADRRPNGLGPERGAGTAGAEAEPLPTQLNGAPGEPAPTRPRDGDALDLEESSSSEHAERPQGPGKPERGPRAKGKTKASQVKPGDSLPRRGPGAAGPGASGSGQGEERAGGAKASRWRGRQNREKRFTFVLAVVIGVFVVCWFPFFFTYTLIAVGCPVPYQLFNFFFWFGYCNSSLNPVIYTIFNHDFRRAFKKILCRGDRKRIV
Chain of rat Serotonin, 5-Hydroxytryptamine Receptor (5HT), Non-Selective Binding, Htr1a (gene 24473) (P19327 whole entry, looked up): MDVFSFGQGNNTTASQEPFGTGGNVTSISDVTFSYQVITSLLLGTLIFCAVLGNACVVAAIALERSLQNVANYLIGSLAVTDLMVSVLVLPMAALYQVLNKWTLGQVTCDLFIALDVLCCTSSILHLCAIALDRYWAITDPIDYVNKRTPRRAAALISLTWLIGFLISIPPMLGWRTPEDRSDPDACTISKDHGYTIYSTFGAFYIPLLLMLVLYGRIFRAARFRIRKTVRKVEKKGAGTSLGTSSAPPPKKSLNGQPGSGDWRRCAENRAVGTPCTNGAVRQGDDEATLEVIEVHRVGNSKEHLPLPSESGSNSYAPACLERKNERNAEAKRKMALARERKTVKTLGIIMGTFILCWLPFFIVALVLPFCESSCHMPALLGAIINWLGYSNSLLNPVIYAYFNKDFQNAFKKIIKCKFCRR

## CC[C@H]1CC[C@H](NCc2cc3c(cc2OC)[C@H]2C[C@H]2C(=O)N3C)[C@H](c2ccccc2)N1
[1]
  AC50: 17.2 µM (active)
[2]
  AC50: 13.3 µM (active)
[3]
  outcome: inactive
[4]
  AC50: 15 µM (active)
Adra2b (gene 24174)
  AC50: 12.3 µM (active)
[5]
  AC50: 0.296 µM (active)
[6]
  AC50: 2.83 µM (active)
[7]
  outcome: inactive
[8]
  AC50: 2.58 µM (active)

## CCCCC(CC)COC(=O)CCCCCCCCC(=O)OCC(CC)CCCC (stereo not drawn)
[5]
  outcome: inactive

## CC(=O)OCCC(C)C
[2]
  outcome: inactive
[9]
  outcome: inactive

## O=P(OC(CCl)CCl)(OC(CCl)CCl)OC(CCl)CCl
[10]
  AC50: 6.41 µM (active)

## CC(C)CCO
[7]
  outcome: inactive

## O=C(NS(=O)(=O)/C=C/c1ccccc1)c1ccc(F)cc1Cl
[7]
  outcome: inactive

## CC(C)=CCCC(C)=CC=O
[9]
  outcome: inactive

## CCOC(=O)CC(CC(=O)OCC)(OC(C)=O)C(=O)OCC
[5]
  outcome: inactive
[11]
  outcome: inactive
[7]
  outcome: inactive

## O=C(OC[C@H]1O[C@@H](OC(=O)c2cc(O)c(O)c(OC(=O)c3cc(O)c(O)c(O)c3)c2)[C@H](OC(=O)c2cc(O)c(O)c(OC(=O)c3cc(O)c(O)c(O)c3)c2)[C@@H](OC(=O)c2cc(O)c(O)c(OC(=O)c3cc(O)c(O)c(O)c3)c2)[C@@H]1OC(=O)c1cc(O)c(O)c(OC(=O)c2cc(O)c(O)c(O)c2)c1)c1cc(O)c(O)c(OC(=O)c2cc(O)c(O)c(O)c2)c1
[9]
  AC50: 9.44 µM (active)

## Cc1ccc(O)cc1
[12]
  outcome: inactive

## C=CCCCCCCCCC(=O)O
[13]
  outcome: inactive

## CCOC(=O)c1ccc(C2CCC(NC[C@H](O)COc3ccc(O)c(NS(C)(=O)=O)c3)CC2)cc1 (stereo partly drawn)
[14]
  AC50: 11.5 µM (active)
[12]
  AC50: 8.67 µM (active)
[4]
  AC50: 23.4 µM (active)
Adra2b (gene 24174)
  AC50: 23.4 µM (active)
[5]
  outcome: inactive
[6]
  outcome: inactive
[10]
  AC50: 18.4 µM (active)

## CCCCCCCCCCCCCCCO
[1]
  outcome: inactive
[6]
  outcome: inactive

## CCOC(=O)COc1ccc2c(c1)CC(NCC(O)c1cccc(Cl)c1)CC2 (stereo not drawn)
[15]
  outcome: inactive
Adra2b (gene 24174)
  AC50: 11.2 µM (active)
[10]
  outcome: inactive

## COc1cccc(-c2ccc(/C=C\CN3CCCCCC3)cc2Cl)c1
[14]
  outcome: inactive
[1]
  AC50: 18.7 µM (active)
[2]
  AC50: 2.99 µM (active)
[4]
  AC50: 10.1 µM (active)
Adra2b (gene 24174)
  AC50: 4.39 µM (active)
[6]
  AC50: 15.2 µM (active)
[16]
  outcome: inactive
[7]
  outcome: inactive
[8]
  AC50: 11.2 µM (active)
[10]
  AC50: 0.555 µM (active)
[13]
  outcome: inactive

## CCc1cc(SCc2sc(-c3ccc(C(F)(F)F)cc3)nc2CN2CCN(c3ccc(OC)cc3)CC2)ccc1OCC(=O)O
[1]
  outcome: inactive
[3]
  outcome: inactive
[16]
  outcome: inactive
[8]
  outcome: inactive
NCBI gene 24521
  AC50: 35.9 µM (active)
[10]
  AC50: 15.9 µM (active)

## O=C(CCCCCCCCc1cccnc1)N1CCC(C=C(c2ccccc2)c2ccccc2)CC1
[17]
  outcome: inactive

## Nc1ccc(Nc2ccccc2)cc1
[1]
  AC50: 40.6 µM (active)
[2]
  AC50: 25 µM (active)
[4]
  AC50: 16.9 µM (active)

## CNCc1ccc(NC(=O)c2c[nH]c3c2C(=O)CCC3)cc1
[3]
  outcome: inactive
Adra2b (gene 24174)
  outcome: inactive
[18]
  outcome: inactive
[9]
  outcome: inactive

## O=C(O)CC(O)C(=O)O (stereo not drawn)
[15]
  outcome: inactive
[8]
  outcome: inactive
[9]
  outcome: inactive

## CC1(C)C(=O)N(Br)C(=O)N1Br
[15]
  AC50: 17.1 µM (active)

## CCn1nc(Cc2ccccc2)cc1C1CCN(C[C@H]2C[C@H](N(C)[C@@H](C(=O)O)C(C)C)C[C@@H]2c2cccc(F)c2)CC1
[12]
  outcome: inactive
[6]
  AC50: 7.28 µM (active)
[7]
  AC50: 15.5 µM (active)
[8]
  AC50: 4.11 µM (active)
[10]
  AC50: 4.21 µM (active)
